PrPC surface inh: inhibitors of human cell surface prion protein PrPC, primary screen, cell-based, TR-FRET | TR-FRET read-out | AID 720596, 2013 | inhibition, % at 13.8 µM | 370,000 compounds, 0.43% hits | Major prion protein (Homo sapiens), P04156; in the data active = inhibition above about 24%
ugtP null kill: growth inhibition of ugtP-null S. aureus, primary screen, RN4220 ugtP deletion, OD600; 16 h; 330,000 compounds, 0.54% hits; growth inhibition, % (concentration not given with the values); in the data active = growth inhibition above about 68%
BJeLR lethal: MLPCN primary cell-based screen for lethality selective to Ras in HRASV12 cells. BJeLR (HRASV12) viability, CellTiter-Glo ATP luminescence, 48 h. inhibition, % (no concentration beside the values). 300,000 compounds, 0.17% hits; in the data active = inhibition above about 50%
3CLpro inhibitor: SARS-CoV 3CLpro protease inhibitors, primary screen, biochemical, quenched FRET | 290,000 compounds, 0.14% hits | AID 1706, 2009 | inhibition, % at 6 µM | recombinant SARS-CoV 3CLpro, quenched FRET peptide cleavage; in the data active = inhibition above about 12%
VHR inh abs: VHR1 phosphatase inhibitors, primary screen, biochemical, absorbance, uHTS; Dual specificity protein phosphatase 3 (Homo sapiens), P51452; recombinant VHR phosphatase, pNPP absorbance; inhibition, % at 13.3 µM; 290,000 compounds, 0.52% hits; in the data active = inhibition above about 50%
Target sequence (P51452 whole entry, looked up): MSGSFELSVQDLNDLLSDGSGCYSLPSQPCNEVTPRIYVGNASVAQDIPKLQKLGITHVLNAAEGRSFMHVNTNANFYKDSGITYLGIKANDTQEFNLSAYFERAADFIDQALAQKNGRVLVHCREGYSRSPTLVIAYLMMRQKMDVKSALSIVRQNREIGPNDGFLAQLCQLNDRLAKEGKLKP
RN4220 kill: growth inhibition of S. aureus RN4220, primary screen, OD600; 16 h; inhibition, % (concentration not given with the values); 330,000 compounds, 0.33% hits; AID 1259311, 2017; in the data active = inhibition above about 85%
Hits are given with their value; 0 = inactive; - = not tested or not shown. Shown are actives, neighbours in structure and some others; about 1.4% of the full set was active somewhere.

SMILES | PrPC surface inh | ugtP null kill | BJeLR lethal | 3CLpro inhibitor | VHR inh abs | RN4220 kill
O=C(O)c1ccc2c(c1)C(=O)N(c1cccc(-c3nc4ccccc4s3)c1)C2=O | 0 | - | 0 | 0 | 123 | -
CC(=O)C1CCC2C3CCC4=CC(=O)CC[C@]4(C)C3CC[C@]12C (some centres undefined) | - | 0 | - | - | - | 0
O=C(Nn1c(SCc2ccc(F)cc2)nc2ccsc2c1=O)c1ccccc1 | 0 | 0 | 0 | 0 | 0 | 83
Cc1ccc(C2C3C(=O)N(C)C(=O)C3C3C(=O)Nc4ccccc4C(=O)N32)cc1 (centres undefined) | - | 0 | - | - | - | 0
COc1ccc(CNC(=O)C2CC(c3ccc(OC)cc3)=NO2)cc1 (centres undefined) | 0 | 0 | 0 | 0 | 0 | 0
CN(C)C(CNc1ccc(S(C)(=O)=O)cc1[N+](=O)[O-])c1ccccc1 (centres undefined) | 0 | 0 | 0 | 0 | 0 | 0
CCCOc1cccc(C2C(C(=O)c3cc4ccccc4o3)=C(O)C(=O)N2c2cc(C)on2)c1 (centres undefined) | 0 | 100 | 0 | 0 | 0 | 100
CN1CCN(C(=O)C2=CC(c3ccccc3)CC(OCCCCO)O2)CC1 (centres undefined) | - | 0 | - | - | - | 0
CCCN1CCN(C(=O)c2ccc(CS(=O)c3ccc(Cl)cc3)o2)CC1 (centres undefined) | 0 | 0 | 0 | 0 | 56.7 | 0
COc1c(N2CCN(C(=S)NC3CC4CCC3C4)C(C)C2)c(F)cc2c(=O)c(C(=O)O)cn(C3CC3)c12 (centres undefined) | 0 | 100 | 0 | 0 | 0 | 100
O=c1c2ccccc2oc2cc(-c3ccc4[nH]ccc4c3)ccc12 | 0 | 88 | 0 | - | - | 88
COC(=O)c1cc(N=CC2=C(O)CC(C)(C)CC2=O)cc(C(=O)OC)c1 | 0 | 0 | 0 | 0 | 0 | 0
CCCCCn1c(=O)c(C(=O)Nc2cnccn2)c(O)c2ccccc21 | 0 | 99 | 0 | 0 | 0 | 0
CCOP(=O)(OCC)/C(C#N)=C/c1cc(OC)ccc1OC | 0 | 0 | 0 | 0 | 52 | 0
CCOC(=O)C1C2COc3ccc(Cl)cc3C2N2C(=O)CN(Cc3ccccc3)C(=O)[C@@]12C (some centres undefined) | - | 0 | - | - | - | 0
C#CCOCCOCCOCCNc1nc(N2CCN(C(=O)C(C)n3cc(CCC(=O)O)nn3)CC2)nc(N2CCN(C(=O)C(CCCCN)n3cc(CCCC)nn3)CC2)n1 (centres undefined) | - | 0 | - | - | - | 0
CCOc1ccccc1C(=O)N1CCN(c2cccc(Cl)c2)CC1 | 0 | 0 | 52.9 | 0 | 0 | 0
Cc1ccc(S(=O)(=O)N(C)N=O)cc1 | 0 | 98.6 | - | - | - | 98.7
Cc1[nH]c2ccccc2c1C(=O)COC(=O)c1ccc([N+](=O)[O-])s1 | 0 | 96 | 0 | 0 | 0 | 90
Cc1ccc(-c2nn3c(C)nnc3c3ccccc23)cc1S(=O)(=O)NCCN1CCOCC1 | 0 | 0 | 0 | 0 | 52.4 | 0
COC(=O)C(Cc1ccccc1)NC(=O)N1CC(C)OC(C)C1 (centres undefined) | - | 0 | - | - | - | 0
CCc1c(C)c(C#N)c2nc3ccccc3n2c1Cl | - | - | 129 | 0 | 0 | -
CSc1ccccc1OCc1cc(C(=O)NC2CCc3ccccc32)no1 (centres undefined) | 0 | 0 | 0 | 0 | 51 | 0
COc1ccc(C2C=CCN(S(=O)(=O)c3ccc(C)cc3)CC(=O)N2Cc2ccc(F)cc2)cc1 (centres undefined) | - | 0 | - | - | - | 0
CC(=NOC(=O)c1ccc(F)cc1)c1ccc(C)cc1 | - | 0 | - | - | - | 0
SMILES | PrPC surface inh | ugtP null kill | BJeLR lethal | 3CLpro inhibitor | VHR inh abs | RN4220 kill
O=C(c1oc(=O)c2ccccc2c1-c1ccccc1)N1CCOCC1 | 0 | 0 | 0 | 0 | 51 | 0
CC(C)c1ccc(CNc2cc(N3CCCC3)ccc2[N+](=O)[O-])cc1 | 0 | 0 | 0 | 0 | 0 | 0
CC(NC(=O)c1nc[nH]c1C(=O)NC(c1ccccc1)c1ccccc1)C(=O)OC(C)(C)C (centres undefined) | - | 0 | - | - | - | 0
C[C@@]12CCC=CC1C(c1ccc(C=Cc3ccccc3)cc1F)N(Cc1ccccc1)C2=O (some centres undefined) | - | 0 | - | - | - | 0
CN1c2ccccc2Sc2cc(N)ccc21 | 0 | - | 0 | 0 | 55 | -
COc1ccccc1CN1CC2CC(c3ccc4nsnc4c3)N3CCC[C@@]23C1=O (some centres undefined) | - | 0 | - | - | - | 0
Cc1ccc(-c2nc(Nc3cccc(O)c3)c3ccccc3n2)cc1 | 0 | 0 | 0 | 0 | - | 0
COc1ccc(N=NC2=C(O)CC(C)(C)CC2=O)c(OC)c1 | 0 | 0 | 0 | 0 | 53 | 0
COC(=O)C1CC2CCC(O)CC2N1Cc1ccccc1OS(=O)(=O)c1ccc(C)cc1 (centres undefined) | - | 0 | - | - | - | 0
CSc1ccccc1OCc1cc(C(=O)NC2CCOC2)no1 (centres undefined) | 0 | 0 | 0 | 0 | 0 | 0
CNC1=C(N(C(C)=O)c2ccc(Br)cc2)C(=O)c2ccccc2C1=O | 0 | 0 | 51 | 0 | 0 | 0
COc1ccc(NC(=O)COc2ccccc2C)cc1S(=O)(=O)N1CCCCC1 | 0 | 0 | 0 | - | - | 0
O=C(Nc1ccccc1F)Nc1ccccc1OC(F)F | 0 | 0 | 0 | 0 | 56.3 | 0
NC1=NC[C@H](Cc2ccc(O)cc2)N1CCc1cc(C(F)(F)F)cc(C(F)(F)F)c1 | 0 | - | 0 | - | 0 | -
CC1CN(C(C)CO)C(=O)c2cc(NS(=O)(=O)c3cn(C)cn3)ccc2OC1CN(C)C(=O)Nc1ccccc1 (centres undefined) | - | 0 | - | - | - | 0
Cc1cc([N+](=O)[O-])nn1Cc1ccc(C(=O)NN=Cc2ccc(O)cc2O)cc1 | - | 0 | - | - | - | 0
COCCNC(=O)c1ccc(C)c(NC(=O)C2=C(C)OCCS2)c1 | 0 | 0 | 0 | 0 | 0 | 0
C=CCc1cc(C=O)cc(OCC)c1OCc1ccc(Cl)cc1 | 0 | 99.3 | 0 | 0 | 0 | 0
O=C(C=Cc1cccc([N+](=O)[O-])c1)n1cnc2ccccc21 | - | 0 | - | - | - | 0
CCOc1ccc(C2=Nn3c(nnc3-c3cccnc3)SC2)cc1 | 0 | 0 | 0 | 0 | 57 | 0
Cc1ccc(N2C(=O)C3C4C=CC(CC4)C3C2=O)c([N+](=O)[O-])c1 (centres undefined) | 0 | 0 | 0 | 0 | 55 | 0
CCOC(=O)c1sc(NC(=O)C(C)(C)C)cc1C | 0 | 0 | 0 | 0 | 0 | 0
CCOC(=O)C(=O)NN=C(c1ccccc1)c1ccc(OC)cc1 | - | 0 | - | - | - | 0

Screening results from PubChem.
